The source of these data is PubChem BioAssay (Tox21).

Inconclusive results are not listed. The source made the active and inactive calls. Unless noted, the call rests on the fitted dose curve; in most records, active means well fitted curve in the direction sought with a large enough effect in the repeat runs; inconclusive means weak or mixed curves; inactive means no such curve, though single readings can be large; an effect the other way counts as inactive or inconclusive.

A short description of assay [1]: qHTS assay for identifying genotoxic compounds that show differential cytotoxicity against isogenic chicken DT40 cell lines with known DNA damage response pathways - wild type cell line (AID 743012). Further: nearly all actives have a fitted effect of over 60% in size. Further: potency means the concentration at half of the fitted maximal effect. The method in brief: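 Viability by ATP luminescence (CellTiter-Glo, 30 min RT) after 40 h compound treatment at 37 C/5% CO2, using 300 parental DNA repair-proficient DT40 cells per well.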
Background: In qHTS, concentration-response curves come from the screen itself.

A short description of assay [2]: qHTS assay for identifying genotoxic compounds that show differential cytotoxicity against isogenic chicken DT40 cell lines with known DNA damage response pathways - Rad54/Ku70 mutant cell line (AID 743015). Further: nearly all actives have a fitted effect of over 60% in size. Further: potency means the concentration at half of the fitted maximal effect.
Assay [3] is described as follows: qHTS assay to identify small molecule antagonists of the androgen receptor (AR) signaling pathway - cell viability counter screen (AID 743033; further: nearly all actives have a fitted effect of over 45% in size; further: potency means the concentration at half of the fitted maximal effect).
A short description of assay [4]: qHTS assay to identify small molecule antagonists of the androgen receptor (AR) signaling pathway using the MDA cell line - cell viability counter screen (AID 743041; further: nearly all actives have a fitted effect of over 45% in size; further: potency means the concentration at half of the fitted maximal effect). The essentials:
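Using the breast carcinoma line MDA-kb2 AR-luc, test chemicals were co-incubated with R1881 for 16 h; CellTiter-Fluor reagent, added at 15.5 h, provided a fluorescence measure of live cells.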

Assay [5] is described as follows: qHTS assay for identifying genotoxic compounds that show differential cytotoxicity against isogenic chicken DT40 cell lines with known DNA damage response pathways - Rev3 mutant cell line (AID 743014). Further: nearly all actives have a fitted effect of over 55% in size. Further: potency means the concentration at half of the fitted maximal effect.
The target in assay [6] is Androgen receptor (Homo sapiens) (UniProt P10275). Description: qHTS assay to identify small molecule agonists of the androgen receptor (AR) signaling pathway using the MDA cell line (AID 743040; further: nearly all actives have a fitted effect of over 20% in size). The method in brief:
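Stable MMTV-luciferase reporter in MDA-kb2 cells; note the promoter carries GR as well as AR response elements. 16 h compound treatment, 37C, 0% CO2; ONE-Glo luminescence endpoint.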

The target is the same in assay [7]. The experiment in a line: qHTS assay to identify small molecule antagonists of the androgen receptor (AR) signaling pathway using the MDA cell line (AID 743042; further: nearly all actives have a fitted effect of over 55% in size; further: potency means the concentration at half of the fitted maximal effect). The method in brief:
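Antagonist mode: compounds plus R1881 agonist added to MDA-kb2 AR-luc cells, incubated 16 h at 37C. Luciferase reporter luminescence quantified, with multiplexed CellTiter-Fluor readout for cell viability.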

Assay [8] shares this target. The experiment in a line: qHTS assay to identify small molecule antagonists of the androgen receptor (AR) signaling pathway (AID 743035; active means well fitted inhibition curve with a large enough effect in the signal ratio in the repeat runs, not every such curve was filed as active; the % refers to the signal ratio). The essentials:
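Antagonist mode: AR-bla HEK293 cells co-treated with test compounds and agonist R1881 for 16 h at 37C, 5% CO2. Beta-lactamase activity read as FRET fluorescence after 2 h room-temperature substrate loading.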

Androgen receptor (Homo sapiens), sequence (P10275 whole entry, looked up): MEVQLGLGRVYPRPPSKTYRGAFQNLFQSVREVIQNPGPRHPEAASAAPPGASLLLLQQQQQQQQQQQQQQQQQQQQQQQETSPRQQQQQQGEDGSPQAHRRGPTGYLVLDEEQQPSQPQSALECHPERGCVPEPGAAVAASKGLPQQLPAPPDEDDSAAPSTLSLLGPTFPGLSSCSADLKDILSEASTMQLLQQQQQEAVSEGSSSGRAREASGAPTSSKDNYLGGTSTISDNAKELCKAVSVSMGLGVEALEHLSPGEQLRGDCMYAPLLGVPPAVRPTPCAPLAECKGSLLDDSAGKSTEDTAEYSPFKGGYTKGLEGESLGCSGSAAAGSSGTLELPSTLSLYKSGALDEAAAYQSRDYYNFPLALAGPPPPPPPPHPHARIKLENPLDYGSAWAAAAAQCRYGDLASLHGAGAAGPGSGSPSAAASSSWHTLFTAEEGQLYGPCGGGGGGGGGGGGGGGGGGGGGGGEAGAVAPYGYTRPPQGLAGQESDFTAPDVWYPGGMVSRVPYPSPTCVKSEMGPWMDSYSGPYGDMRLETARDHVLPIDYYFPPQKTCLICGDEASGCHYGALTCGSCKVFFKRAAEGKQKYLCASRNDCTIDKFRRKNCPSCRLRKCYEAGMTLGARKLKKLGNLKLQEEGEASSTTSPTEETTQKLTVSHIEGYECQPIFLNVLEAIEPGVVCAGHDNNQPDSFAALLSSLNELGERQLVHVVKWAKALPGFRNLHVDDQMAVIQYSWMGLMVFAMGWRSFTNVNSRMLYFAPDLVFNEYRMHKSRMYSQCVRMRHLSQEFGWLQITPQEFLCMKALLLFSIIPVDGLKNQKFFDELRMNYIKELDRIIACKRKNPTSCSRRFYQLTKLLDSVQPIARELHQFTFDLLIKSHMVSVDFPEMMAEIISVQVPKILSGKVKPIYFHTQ

Regarding `CC(C)[C@@H](N)C(=O)O`, the Potency result in assay [1], in assay [2], in assay [3] and in assay [4] was “inactive” each time.
For `CCCCCCCC(=O)CC[C@@H]1[C@@H](C/C=C\CCCC(=O)OC(C)C)[C@@H](O)C[C@H]1O`, the Potency in assay [1] was 8.41 µM (active); in assay [5], 21.1 µM (active); in assay [2], 13.3 µM (active). Also, the Potency entry in assay [4] is “inactive”.
In the case of `CCCC1([C@H](O)C/C=C/[C@H]2[C@H](O)CC(=O)[C@@H]2CCCCCCC(=O)OC)CCC1`, the Potency in assay [1] is 11.9 µM (active); in assay [5] it was 23.7 µM (active); in assay [2], 13.3 µM (active). The Potency entry in assay [6] and in assay [7] was “inactive” in each case.
In the case of `CC(C)C(=O)OCC(=O)[C@@]12O[C@H](C3CCCCC3)O[C@@H]1C[C@H]1[C@@H]3CCC4=CC(=O)C=C[C@]4(C)[C@H]3[C@@H](O)C[C@@]12C`, the Potency result in assay [5], in assay [3] and in assay [4] was “inactive” each time.
Consider `CC[C@@H](C(=O)[C@@H](C)[C@@H](O)[C@H](C)[C@@H]1O[C@@H]([C@@H](CC)C(=O)O)CC[C@@H]1C)[C@H]1O[C@]2(C=C[C@@H](O)[C@]3(CC[C@@](C)([C@H]4CC[C@](O)(CC)[C@H](C)O4)O3)O2)[C@H](C)C[C@@H]1C`, for which the Potency in assay [1] is 1.5 µM (active); in assay [5] it was 0.944 µM (active); in assay [2] it was 1.19 µM (active); in assay [3] it was 1.51 µM (active).
As to `CC1=C(/C=C/C(C)=C/C=C/C(C)=C/C=C/C=C(C)/C=C/C=C(C)/C=C/C2=C(C)C[C@@H](O)CC2(C)C)C(C)(C)C[C@H](O)C1`, the Potency in assay [1] is 7.5 µM (active); in assay [5] it was 13.3 µM (active); in assay [7] it was 29.8 µM (active). The Potency result in assay [3] and in assay [4] was “inactive” each time.
With `C=C1/C(=C\C=C2/CCC[C@]3(C)[C@@H]([C@H](C)OCCC(C)(C)O)CC[C@@H]23)C[C@@H](O)C[C@@H]1O`, the Potency is 8.41 µM (active) in assay [1], 13.3 µM (active) in assay [5] and 13.3 µM (active) in assay [2]. The Potency result in assay [3] and in assay [4] was “inactive” in each case.
For `OCC(S)CS` (stereo not given), the Potency in assay [1] was 16.8 µM (active); in assay [5] it was 18.8 µM (active); in assay [2] it was 8.41 µM (active). In addition, the Potency entry in assay [3] and in assay [8] was “inactive” each time.
For `CO[C@@]1(NC(=O)C2SC(=C(C(N)=O)C(=O)O)S2)C(=O)N2C(C(=O)O)=C(CSc3nnnn3C)CS[C@@H]21` (stereo not given in full), the Potency entry in assay [1], in assay [5], in assay [2], in assay [3] and in assay [4] was “inactive” each time.
In the case of `CO[C@H]1C=CO[C@@]2(C)Oc3c(C)c(O)c4c(O)c(c(/C=N/N5CCN(C6CCCC6)CC5)c(O)c4c3C2=O)NC(=O)/C(C)=C\C=C[C@H](C)[C@H](O)[C@@H](C)[C@@H](O)[C@@H](C)[C@H](OC(C)=O)[C@@H]1C`, the Potency in assay [1] was 3.35 µM (active); in assay [5] it was 8.41 µM (active); in assay [2], 4.22 µM (active); in assay [4], 23.7 µM (active). Also, the Potency entry in assay [3] is “inactive”.
`CCCCCCCCCCCCCCCCSCC(COC)COP(=O)([O-])OCC[N+](C)(C)C` (stereo not given): the Potency result in assay [5], in assay [2], in assay [3], in assay [6], in assay [4] and in assay [7] was “inactive” in each case.
Consider `CC(C)N=c1cc2n(-c3ccc(Cl)cc3)c3ccccc3nc-2cc1Nc1ccc(Cl)cc1`, for which the Potency was 11.4 µM (active) in assay [5] and 12.7 µM (active) in assay [2]. Further, in assay [3], the Potency result is “inactive”.
As to `C[C@H](/C=C/[C@H](C)C(C)(C)O)[C@H]1CC[C@H]2/C(=C/C=C3C[C@@H](O)C[C@H](O)C3)CCC[C@]12C`, the Potency entry in assay [1], in assay [5], in assay [2], in assay [3] and in assay [4] was “inactive” throughout.
Consider `CC(C)N1CCN(c2ccc(OC[C@H]3CO[C@](Cn4cncn4)(c4ccc(Cl)cc4Cl)O3)cc2)CC1`, for which the Potency is 4.52 µM (active) in assay [1] and 6.39 µM (active) in assay [2]. Besides, the Potency result in assay [3] and in assay [4] was “inactive” each time.
As to `Nc1ncnc2c1ncn2[C@@H]1O[C@H](COP(=O)(O)OP(=O)(O)OP(=O)(O)O)[C@@H](O)[C@H]1O`, the Potency result in assay [1], in assay [5], in assay [2], in assay [3] and in assay [4] was “inactive” each time.
Consider `CC(C)Cc1ccc([C@@H](C)C(=O)NS(C)(=O)=O)cc1`, for which the Potency result in assay [3] and in assay [4] was “inactive” in each case.
For `CO[C@H]1C[C@@H]2CC[C@@H](C)[C@@](O)(O2)C(=O)C(=O)N2CCCC[C@H]2C(=O)O[C@H]([C@H](C)C[C@@H]2CC[C@@H](OC(=O)C(C)(CO)CO)[C@H](OC)C2)CC(=O)[C@H](C)/C=C(\C)[C@@H](O)[C@@H](OC)C(=O)[C@H](C)C[C@H](C)/C=C/C=C/C=C/1C`, the Potency entry in assay [1], in assay [5], in assay [2], in assay [3] and in assay [4] was “inactive” throughout.
As for `O=C1CSC2(CCN(CCCN3c4ccccc4Sc4ccc(Cl)cc43)CC2)N1`, the Potency in assay [1] is 5.96 µM (active); in assay [5], 7.5 µM (active); in assay [2], 8.41 µM (active). Also, the Potency result in assay [6] and in assay [4] was “inactive” throughout.
